Assay results published in the OligoGym collection.

What follows are sequences tested against SLIT1 (assay: pooled miR-30 sensor sort-seq; sequence = guide strand). Conditions: shRNA.
Also: reference of the scale not given here.

Sequence	sensor-assay potency score (higher = more potent)
TTGAGGATCTGCCACAGGCGGA	-1.35
TTGCTTAAGGAACTGATCTTGT	-0.323
TTGCAGGTCAGTGAACTGCAGG	-1.32
TTGCTCACACAGCTCGCCCGAA	-0.836
TTCTTGCTCTTGATCTGCCCGA	-0.859
TAAGTTTTTTAAACATCCCAGT	-1.01
TGAAGGTAGACAGCTGTCCCGG	-1.03
TTCAATTTCTGACACCTTGTTG	-0.171
TTGTGGATGCAGCTGATGCGGT	-0.921
TTGACACTGAGCAACTTCTCAC	-0.268
TTCAATCGCAGTTCTGCCGTGG	0.209
TTGACATGGGTTCAGATCCGGA	-1.04

Each sequence was assayed against SLITRK3 in the same assay as above. Conditions: shRNA.

Sequence	sensor-assay potency score (higher = more potent)
TTAACTTCACAGTAGCATGGAT	-0.128
TTCTCATTGAGGTCTATCTGGA	-0.877
TTGCACATTTGGGTAACCGGGT	-0.695
TTGATGTGCAAATTACAGGTAC	-0.245
TTTCTCGTAGGTCCTTTCCATG	-1.36
TCTTTTTCCAGCAAGGTCCGGT	-0.176
TAAAAAAGAACCTTTAACCTAT	0.15
AATGACATTGTAATCTGCCTGC	0.274
TTGCAGTTGACAGTCAAGCCAA	-0.544
TTATCCACAACATCCTTCCTCT	0.0957
TTGAACTCAAAGTACAAGTAGT	-0.338
TTCATGTAGATATAGTCTCTTT	-0.676

Each sequence was assayed against SLITRK5 in the same assay as above. Conditions: shRNA.

Sequence	sensor-assay potency score (higher = more potent)
TACATCTGAATAGTCAGGGCAC	0.215
TAGTCAGAAATAAGTCTCCTTG	-0.638
TCGCTCTGGTTCTTCTTCCTGC	-1.1
TACAGTGTGACACCTCTGCAAA	-1.11
TTATTCAAGAATAGCAGCTGGA	-0.212
TTGGATGAGTGACTTCAGCTGG	0.319
TTCCAGACTGAATCTCGCGGAT	-0.818
AACATTGCTACCTAGATGCAAA	-1.34
TAATACAGTGTGACACCTCTGC	0.818
TACAGCAAACGCTAGAGTCTGC	-0.49
TAATTGACAAACTCATTGGGAT	0.191

What follows are sequences tested against SLMAP in the same assay as above. Conditions: shRNA.

Sequence	sensor-assay potency score (higher = more potent)
TAAGAGTCTATCTTCATCTATT	-0.538
TAACTTTCCGTGTATTCTCTGT	-0.472
TTCACTGTCCTTCTCCTCCCGG	-0.623
